Screening results as filed in PubChem.
FBA Mtb inh: inhibits M. tuberculosis FBA enzyme | purified M. tuberculosis FBA, fluorescence read-out | inhibition, % at 1 µM | actives 2.3% (n = 360,000) | AID 588726
Target sequence (P9WQA3 whole entry, looked up): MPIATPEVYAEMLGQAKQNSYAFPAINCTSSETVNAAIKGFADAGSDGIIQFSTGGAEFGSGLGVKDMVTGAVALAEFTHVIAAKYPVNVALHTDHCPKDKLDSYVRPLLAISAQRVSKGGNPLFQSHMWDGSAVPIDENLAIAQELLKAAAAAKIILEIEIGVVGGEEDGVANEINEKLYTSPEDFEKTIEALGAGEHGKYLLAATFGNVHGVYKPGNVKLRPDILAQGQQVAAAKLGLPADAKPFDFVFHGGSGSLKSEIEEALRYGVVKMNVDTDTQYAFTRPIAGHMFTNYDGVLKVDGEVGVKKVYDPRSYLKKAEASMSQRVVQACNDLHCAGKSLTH
GDH-TPI counter-1: inhibits GDH-TPI coupling enzymes, artifact for Mtb FBA screen. GDH-TPI coupled enzyme counterscreen, NADH absorbance. inhibition, % at 4.8 µM. actives 1.2% (n = 360,000). AID 588335; in the data active means inhibition above about 30%
PrPC surface inh: cell surface PrPC inhibition, primary TR-FRET screen; inhibition, % at 13.8 µM; TR-FRET read-out; P04156; actives 0.43% (n = 370,000); in the data active means inhibition above about 24%
Vc quorum ag-1: induces V. cholerae light production without autoinducers; actives 0.16% (n = 350,000); activation, % at 18.7 µM; AID 588436; V. cholerae BH1578 lux reporter, luminescence, 6 h; in the data active means activation mostly above about 9.7%, no sharp cut-off
3CLpro inhibitor: SARS-CoV 3CLpro protease inhibition | P0C6X7 | recombinant SARS-CoV 3CLpro, quenched FRET peptide cleavage | inhibition, % at 6 µM | actives 0.14% (n = 290,000); in the data active means inhibition above about 12%
Vc quorum ag-2: quorum light induction in BH1578 reporter strain. 620 tested, under 10 active. activation, % at 50 µM. V. cholerae BH1578 lux reporter, luminescence, 6 h. AID 602243. shares compounds with Vc quorum ag-1; call rule not given here
Mtb FBA inh conf: confirmation of M. tuberculosis fructose-bisphosphate aldolase inhibitors | shares compounds with FBA Mtb inh | inhibition, % at 1 µM | purified M. tuberculosis FBA, fluorescence read-out | actives 78% (n = 5,600)
GDH-TPI counter-2: counter-screen for M. tuberculosis FBA inhibitors: GDH-TPI coupled enzyme inhibition; shares compounds with FBA Mtb inh; GDH-TPI coupled enzyme counterscreen, fluorescence; inhibition, % at 1 µM; actives 81% (n = 5,600); in the data active means inhibition above about 10%
Hits are given with their value; – = inactive; · = no result shown. Compounds with a hit are over-represented: about 3.9% of the library has one in this group of screens. Unless noted, no stated cut-off is given here; in the data, active means inhibition above about 27%; inactive means the rest.

SMILES | FBA Mtb inh | GDH-TPI counter-1 | PrPC surface inh | Vc quorum ag-1 | 3CLpro inhibitor | Vc quorum ag-2 | others
Cc1cccc(N2CCN(C(=O)C34CC5CC(CC(C5)C3)C4)CC2)c1C | – | – | – | 22 | – | –
Cn1c(-c2ccc(Cl)cc2)ccc(C#N)c1=O | – | – | – | – | – | ·
S=C(Nc1ccc(Br)cc1)OCCN1CCCC12CCC(c1ccccc1)CC2 (stereo unspecified) | · | · | – | · | · | ·
CCCCc1cc(=O)oc2cc(OCC(=O)N[C@@H](Cc3ccccc3)C(=O)O)ccc12 | – | – | – | – | – | ·
CCCn1nnnc1NCc1ccc(N(C)C)cc1 | – | – | – | · | – | –
OCCN1CCN(c2nc3ccccc3nc2-c2ccccc2)CC1 | – | – | – | – | – | ·
COc1ccc2c(c1OC)C(=O)N(c1nccs1)C2 | – | – | – | – | – | –
COc1ccc(-c2ccc(-c3nnc(Cc4ccc(OC)c(OC)c4)o3)cc2)cc1 | 39 | – | – | – | – | – | Mtb FBA inh conf=–;GDH-TPI counter-2=–
O=C(Cc1ccccc1)N1O[C@H]2C=C[C@@H]1C2 | · | · | – | · | · | ·
COc1ccc(-c2cc3c(o2)CCCC3OCCN2CCOCC2)cc1 (stereo unspecified) | · | · | – | · | · | ·
CCOC(=O)c1cnc(Cc2ccccc2)[nH]c1=O | – | – | – | – | – | ·
O=C(Cc1ccccc1)Nc1ccccc1C(=O)Nc1ccccc1 | – | – | – | – | – | ·
O=C(c1nnsc1S(=O)(=O)c1ccc(Cl)cc1)N1CCOCC1 | – | – | – | – | – | ·
O=C(CN1CCN(c2ccc(F)cc2)CC1)Nc1cc(C(F)(F)F)ccc1Cl | – | – | – | 25 | – | –
COc1ccc(NC(=O)C2c3ccccc3OCC(=O)N2CCc2ccccc2)cc1 (stereo unspecified) | · | · | – | · | · | ·
Cc1ccc(OCCSc2nc(NC(C)C)nc(NC(C)C)n2)cc1 | – | – | – | – | – | ·
NC(=O)COc1ccc(NS(=O)(=O)Cc2ccccc2)cc1 | – | – | – | – | – | ·
COc1ccc(OC)c(S(=O)(=O)N2CCC(C(=O)N3CCc4ccccc4C3)CC2)c1 | – | – | – | – | – | –
O=C(COC(=O)c1ccccc1[N+](=O)[O-])NNC(=O)c1cccs1 | – | – | – | – | – | ·
CC(C)(C)c1nc(N2CCN(C(=O)c3ccco3)CC2)c2nnn(Cc3ccccc3)c2n1 | – | – | – | 17 | – | –
O=C(COC(=O)/C=C/c1ccccc1)NC1CCCC1 | – | – | – | 529 | · | –
O=C1N=C(N2CCCC2)S/C1=C\C=C\c1ccccc1 | – | – | – | – | – | ·
CN(Cc1ccco1)C(=O)c1cccc2c1C(=O)N(Cc1cccnc1)C2 | · | · | – | · | · | ·
CCn1nc(NC(=O)c2ccco2)c2cc3ccccc3nc21 | – | – | – | 40 | – | –
Cc1ccc(S(=O)(=O)N2CCCCC2CCNC(=O)C(=O)NCc2ccccc2)cc1 (stereo unspecified) | – | – | – | – | · | ·
SMILES | FBA Mtb inh | GDH-TPI counter-1 | PrPC surface inh | Vc quorum ag-1 | 3CLpro inhibitor | Vc quorum ag-2 | others
O=C(COC(=O)c1ccc(Br)cc1)NC1CCCC1 | – | – | – | 131 | – | –
CCOc1ccc(S(=O)(=O)Nc2ccc(C(=O)NCC(c3ccco3)N3CCCCC3)cc2)cc1 (stereo unspecified) | – | – | – | – | · | –
COc1cc(/C=N/NC(=O)c2ccc(C)nc2)cc([N+](=O)[O-])c1O | – | – | – | – | – | ·
CCC(C)NS(=O)(=O)c1ccc(S(=O)(=O)Nc2cc3c(cc2C(C)=O)OCO3)cc1 (stereo unspecified) | – | – | – | 22 | – | –
CC(=O)c1cc2c(cc1NS(=O)(=O)c1ccccc1)OCO2 | – | – | – | – | – | –
COc1ccc(C(=O)COC(=O)c2cccc(-n3cnnn3)c2)c(OC)c1 | – | – | – | – | · | –
Cc1c(C(=O)NCc2ccc3c(c2)OCCO3)sc(=O)n1Cc1ccc(C(=O)N(C)C)cc1 | – | – | – | – | · | ·
Cc1cc(N2CCC(C)CC2)nc2ccc(N3C(=O)CCC3=O)cc12 | 59 | – | – | – | – | – | Mtb FBA inh conf=98;GDH-TPI counter-2=79
O=C(COC(=O)/C=C/c1ccc(OC(F)F)cc1)NC1CCCCCC1 | – | – | – | 9.5 | · | –
CN(c1ccccc1)S(=O)(=O)c1nnc(NC(=O)C2CCCCC2)s1 | – | – | – | 19 | – | –
COc1cc(C2NC(=O)NC(C)=C2C(=O)OCC2CCCCC2)cc(Cl)c1O (stereo unspecified) | – | – | – | – | – | ·
CCCCNC(=O)c1nc(-c2ccccc2)oc1-c1ccc(Cl)cc1 | · | · | – | · | · | ·
Cc1ccc(S(=O)(=O)NCC(=O)OC(C)C(=O)NC(=O)NC2CCCCC2)cc1C (stereo unspecified) | – | – | – | – | · | ·
COc1ccc(/C=N/NC(=O)CNC(=O)c2ccncc2)cc1 | – | – | – | – | – | ·
Cc1ccc2[nH]c(=O)c(-c3noc(C(C)C)n3)cc2c1 | – | – | – | – | – | ·
Cc1cc(C(C)(C)C)oc1C(=O)OCC(=O)NC1CCCCC1 | – | – | – | 145 | – | –
Nc1nnc(-c2ccc(Cl)cc2Cl)s1 | – | – | – | 470 | – | –
Cc1cccc(OC(C)C(=O)NC2CCS(=O)(=O)C2)c1C (stereo unspecified) | 88 | – | · | – | – | – | Mtb FBA inh conf=119;GDH-TPI counter-2=83
CC(NC(=O)C1CCN(S(=O)(=O)c2ccc(Br)s2)CC1)c1ccccc1 (stereo unspecified) | – | – | – | – | – | ·
O=C1c2ccccc2C(=O)N1C1C(=O)N2CCSC12C(=O)OCc1ccccc1 (stereo unspecified) | – | – | – | – | · | ·
Cc1cc2nc(-c3ccccc3)c(Cc3cccc(Cl)c3)n2c(C)c1Br | · | · | – | · | · | ·
Cc1ccc(C(=O)N(C)CC(=O)Nc2ccc(N3CCOCC3)cc2)s1 | – | – | – | – | · | –
CCCS(=O)(=O)N1CCC(C(=O)N2CCN(C(=O)OCC)CC2)CC1 | – | – | – | 15 | – | –
CC(C)OP(=O)(O)C(C)NC(=O)OCc1ccccc1 (stereo unspecified) | · | · | – | · | · | ·
COc1ccc(C(=O)O)cc1S(=O)(=O)NC(C)C | – | – | – | – | – | ·
CC(C)Oc1ccc(CN2CCC(n3nccc3NC(=O)C3CC3)CC2)cc1 | – | – | – | – | – | ·
COc1ccccc1NS(=O)(=O)c1cccc(C(=O)NCC(c2ccco2)N2CCCCC2)c1 (stereo unspecified) | – | – | – | – | · | –
CCCCn1nnnc1NCc1cccs1 | – | – | – | – | – | ·
